CSC inhib – cancer stem cell inhibition | cancer stem cell-like cells viability, luminescence | inhibition, % at 7.5 µM | actives 1.1% (n = 300,000); in the data active means inhibition above about 75%; tested in HMLE shEcad cells
Gli-Sufu block – antagonists of Gli-Sufu signaling; inhibition, % at 5 µM; actives 0.74% (n = 340,000); AID 588413; Sufu-KO-LIGHT fibroblasts, Gli luciferase reporter luminescence;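 active means inhibition above about 55%, limit read from the data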;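 further: 0% = DMSO-treated cells and 100% = wells with medium but no cells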
Beta cell apopt – beta cell apoptosis inhibition; INS-1E cytokine-induced death, ATP luminescence, 48 h; percent of positive-control rescue, neutral wells zero; protection from apoptosis, % (test concentration not listed); actives 0.8% (n = 300,000);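 active means Every replicate reaches about 75%, or at least half do and their mean reaches it too, limit read from the data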;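 further: 0% = cytokine-treated negative control wells and 100% = positive control rescue; higher means more ATP so stronger rescue from cytokine killing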
697 NFkB inh – lowers PMA/ionomycin-induced NF-kB signal in 697 B cells | 697 B-cell NF-kB luciferase reporter, 16 h | inhibition, % at 4 µM | actives 0.33% (n = 330,000); in the data active means inhibition above about 35%
Mdm2 MdmX PPI – human Mdm2/MdmX binding inhibition; SaOS-2 split-luciferase Mdm2/MdmX complementation, luminescence; inhibition, % at 8 µM; actives 3% (n = 330,000);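 active means inhibition of at least 50% at 8 µM in the primary screen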
Target sequence (O15151 whole entry, looked up): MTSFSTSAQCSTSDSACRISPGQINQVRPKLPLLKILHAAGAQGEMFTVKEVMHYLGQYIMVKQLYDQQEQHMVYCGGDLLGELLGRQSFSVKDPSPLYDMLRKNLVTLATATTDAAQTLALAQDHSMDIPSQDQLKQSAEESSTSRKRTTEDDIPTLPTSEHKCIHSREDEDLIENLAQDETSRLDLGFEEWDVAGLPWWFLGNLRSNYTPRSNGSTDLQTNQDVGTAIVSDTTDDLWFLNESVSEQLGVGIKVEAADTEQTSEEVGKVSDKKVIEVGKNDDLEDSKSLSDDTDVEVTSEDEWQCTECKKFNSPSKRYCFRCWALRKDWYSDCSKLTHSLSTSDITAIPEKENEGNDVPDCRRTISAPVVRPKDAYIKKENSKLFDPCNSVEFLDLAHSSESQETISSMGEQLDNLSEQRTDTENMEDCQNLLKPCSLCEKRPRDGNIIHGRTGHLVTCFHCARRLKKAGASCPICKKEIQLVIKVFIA
Target sequence (Q00987 whole entry, looked up): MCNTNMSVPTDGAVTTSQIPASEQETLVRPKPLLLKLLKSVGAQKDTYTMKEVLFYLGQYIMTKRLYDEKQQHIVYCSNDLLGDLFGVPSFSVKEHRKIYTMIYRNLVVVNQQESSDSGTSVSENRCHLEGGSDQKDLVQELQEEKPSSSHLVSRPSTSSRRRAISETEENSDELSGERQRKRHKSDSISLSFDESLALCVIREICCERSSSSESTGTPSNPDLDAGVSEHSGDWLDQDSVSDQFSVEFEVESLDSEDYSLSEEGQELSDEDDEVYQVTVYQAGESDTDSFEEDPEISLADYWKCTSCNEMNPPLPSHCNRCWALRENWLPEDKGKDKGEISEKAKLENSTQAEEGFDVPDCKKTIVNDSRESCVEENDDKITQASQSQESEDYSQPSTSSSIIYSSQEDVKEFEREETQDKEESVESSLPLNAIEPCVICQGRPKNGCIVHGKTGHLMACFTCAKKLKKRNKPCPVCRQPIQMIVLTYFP
Jurkat NFkB inh – lowers PMA/ionomycin-induced NF-kB signal in Jurkat cells | actives 0.53% (n = 330,000) | PMA/ionomycin-induced NF-kB luciferase reporter, luminescence | AID 435003 | inhibition, % at 4 µM; in the data active means inhibition above about 50%
697 NFkB conf – lowers PMA/ionomycin-induced NF-kB signal in 697 B cells | shares compounds with 697 NFkB inh | 697 B-cell NF-kB luciferase, 16 h | inhibition, % at 4 µM | actives 35% (n = 2,000) | AID 449746; in the data active means inhibition mostly above about 28%, no sharp cut-off; inactive means mostly below about 22%
* hit, by the source's call; . = no result given. An excerpt weighted towards active compounds, which were near 4.5% of everything screened.

SMILES	CSC inhib	Gli-Sufu block	Beta cell apopt	697 NFkB inh	Mdm2 MdmX PPI	Jurkat NFkB inh	697 NFkB conf
Cc1ccc(C)c(S(=O)(=O)N2CCN(C(=O)Cn3c(C(F)(F)F)nc4ccccc43)CC2)c1	-2.8	-21.1	-3.4	37.0*	23.2	9.5	6.9
COc1cccc(C(C)=C2SC(=S)NC2=O)c1	.	2.2	.	.	.	.	.
CC(C)(C)NC(=S)N/N=C/c1c(Cl)cccc1Cl	-0.4	3.2	0.8	-7.4	12.8	2.3	.
CC1CCN(c2ccc(C(=O)OCC(=O)NCCN3C(=O)CSC3=O)cc2[N+](=O)[O-])CC1	-2.7	-7.8	-1.2	37.9*	-3.4	1.6	12.0
CCOc1ccc(/C=C2/SC(=S)N(CCC(=O)Nc3ccc(C(=O)O)cc3)C2=O)cc1	-3.7	6.1	-14.4	77.0*	2.4	3.9	77.0*
CCOC(=O)c1[nH]c(COC(=O)c2ccccc2NC(=O)c2ccco2)c(C(=O)OCC)c1C	2.4	12.0	5.8	20.8	-32.9	-9.5	.
C=C1CCC[C@]2(C)C[C@H]3OC(=O)C(CN4CC(C)OC(C)C4)[C@H]3C[C@@H]12 (some centres undefined)	0.1	.	-16.9	13.9	35.0	10.5	.
CC(=C\c1ccccc1)/C=C1/SC(=O)N(CCCC(=O)Nc2ccc(C(=O)O)cc2)C1=O	-2.9	6.7	2.1	74.7*	24.7	5.9	70.0*
CCN(c1ccccc1)S(=O)(=O)c1ccc(C(=O)NCc2ccco2)cc1	.	-28.1	.	-9.5	12.6	0.5	.
Cc1csc(NC(=O)/C=C/c2ccc3c(c2)OCO3)n1	59.8	-63.3	4.4	69.8*	-147.6	-3.8	64.2*
Cc1ccc(/C=C2\SC(=S)N(CCC(=O)Nc3cccnc3)C2=O)cc1	-5.7	-4.0	.	52.3*	-22.3	-0.3	27.1
COc1cc(NC(=O)c2ccco2)c(OC)cc1NC(=O)c1cc(OC)c(OC)c(OC)c1	-9.4	11.2	.	41.0*	48.6	6.3	33.5*
O=C(CCCN1C(=O)S/C(=C/C=C/c2ccccc2)C1=O)Nc1ccc(C(=O)O)cc1	5.5	-9.0	-7.7	49.2*	13.5	24.9	49.3*
Cc1cc(NC(=O)COC(=O)CCS(=O)(=O)c2cc(Cl)ccc2Cl)no1	.	6.8	-8.7	18.4	12.4	13.3	.
CN(CC(=O)Nc1ccccc1Br)C(=O)c1cc(Cl)nc2ccccc12	.	-1.0	-13.0	10.7	9.1	-21.4	.
CCCCSc1nnc2c(n1)[nH]c1ccccc12	0.0	-82.1	5.6	-313.6	-56.7	-122.5	-131.6
Cc1cc(C)cc(NC(=O)Nc2ccc(NC(=O)c3ccccc3O)cc2)c1	92.0*	8.7	-6.8	36.0*	11.4	14.1	36.8*
N#CC1=C(N)Oc2cc(Nc3ccccc3)ccc2C1c1ccncc1 (centres undefined)	54.0	0.0	-8.1	37.1*	30.4	-8.5	41.0*
CCOC(=O)c1nn(-c2ccc3c(c2)CCN3C(C)=O)cc1O	-4.8	-64.5	1.6	36.3*	31.4	-31.9	22.5
C#CCOCCOCCOCCNc1nc(N2CCN(C(=O)[C@H](CCCCN)n3cc([C@@H](N)CO)nn3)CC2)nc(N2CCN(C(=O)[C@H](CCCCN)n3cc([C@@H](N)CC(C)C)nn3)CC2)n1	0.4	-10.8	3.6	-16.3	9.1	-9.5	.
CC[C@]12c3[nH]c4cc(CCC(=O)N(C)C)ccc4c3CCN1C(=O)[C@@H](CC(=O)NCCN1CCOCC1)C[C@@H]2C(=O)N1CCN(C(=O)C2CC2)CC1	.	-6.5	.	16.1	17.6	.	.
CC(=C/c1ccco1)/C=N/NC(=O)CSc1nnc(SCc2ccc(C)cc2)s1	46.1	-17.9	-2.6	52.1*	-31.1	-1.9	49.6*
C=CCOc1ccccc1CNCCc1ccc(S(N)(=O)=O)cc1	-12.2	10.1	.	5.4	24.0	-2.0	.
COc1ccc2ccccc2c1/C=N/NC(=O)c1ccc(C)nc1	2.8	2.0	-1.0	-2.0	-17.9	3.2	.
N/C(=N\OC(=O)/C=C/c1ccccc1Cl)c1ccccn1	-3.7	-62.0	-4.1	-318.0	-38.4	-113.4	-276.4
SMILES	CSC inhib	Gli-Sufu block	Beta cell apopt	697 NFkB inh	Mdm2 MdmX PPI	Jurkat NFkB inh	697 NFkB conf
CC(C)CSc1nnc2c(n1)[nH]c1ccccc12	2.4	-86.1	-1.1	-310.9	-13.4	-128.1	-197.3
NC(=O)c1cccc(-c2cnc(N)c(C(=O)c3cccnc3)n2)c1	.	-10.5	.	.	.	.	.
CC(C)N1CCC(=O)NC1=O	.	9.6	.	.	.	.	.
COCC(=O)Nc1cc(C)c2c(=O)oc3ccccc3c2n1	-1.6	-5.5	.	9.5	-3.3	-16.0	.
COc1ccc(/C=C2\SC(=O)N(CCCC(=O)Nc3ccc(C(=O)O)cc3)C2=O)cc1OC	-7.0	-1.8	-2.5	62.3*	-1.6	14.1	70.8*
C=C(C(=O)Oc1c(C(C)(C)C)cccc1C(C)(C)C)c1ccccc1	23.7	-5.1	10.6	-10.2	-9.6	-14.5	.
Oc1ccc(C=NNc2ccccn2)c(O)c1	.	43.9	.	.	.	.	.
CCN1C(=O)c2cccc3c(NC(=O)c4cccc(N5C(=O)CCC5=O)c4)ccc1c23	-13.8	15.3	-7.9	35.9*	-1.6	3.4	40.2*
COc1cc2[nH]c(=S)n(CC3CCCO3)c(=O)c2cc1OC (centres undefined)	0.6	8.8	-1.3	37.1*	18.5	2.0	22.6
COc1cccc(C=NNC(=S)NN=Cc2cccc(OC)c2OC)c1OC	.	-4.7	.	.	.	.	.
Cc1ccn2c(C(=O)c3ccc(Cl)cc3)cnc2c1	-1.0	-85.5	4.1	-259.4	3.0	-147.2	-145.4
COc1ccc(Nc2nnc(-c3ccc(O)cc3)c3ccccc23)cc1C(N)=O	-1.9	-6.3	3.0	39.0*	-2.1	-2.9	22.7
CC(C)c1[nH]nc2c1C(c1ccco1)C(C#N)=C(N)O2 (centres undefined)	-1.4	0.7	0.3	48.7*	19.4	7.0	29.7*
COc1ccc(/C=C2\SC(=S)N(CCC(=O)Nc3cccc(C(=O)O)c3)C2=O)cc1	-6.9	6.1	.	41.5*	18.9	-5.4	38.9*
CCn1c(=O)cc(OCC(=O)N(C)C2CCCCC2)c2ccccc21	-12.9	6.9	-3.3	39.0*	-11.2	-2.1	43.9*
O=[N+]([O-])c1ccc(Sc2ncccn2)c([N+](=O)[O-])c1	52.3	11.6	-5.7	40.0*	35.9	-1.0	21.2
COCCN(CC(=O)Nc1cccc(C)c1C)C(=O)Cn1c(=O)cnc2ccccc21	.	5.4	3.5	7.6	4.7	-13.9	.
CCC1=Nc2cc(C(=O)N3CCCCC3)ccc2Sc2ccc(C)cc21	-4.8	0.8	-9.0	8.5	28.1	9.2	.
CCCC(c1c(C)n(C)n(-c2ccccc2)c1=O)c1c(C)n(C)n(-c2ccccc2)c1=O	-9.1	-0.2	-3.4	40.5*	13.6	-0.9	-0.1
Cc1ccc(/C=C2\SC(=S)N(CCCC(=O)Nc3cccc(C(=O)O)c3)C2=O)cc1	1.1	51.3	-1.7	76.2*	3.1	-3.7	88.5*
COC(=O)c1ccc(-c2nc3cc(Cl)c(N)cc3s2)cc1	-11.5	-67.3	7.5	-258.1	-19.3	-138.1	-83.0

Screening results deposited in PubChem by several laboratories.
